Source: ChEMBL document CHEMBL1961873, “Compounds: GSK PKIS; Assays: Nanosyn kinase panel” (2012)

Assays:
[1] = biological target: Rho-associated protein kinase 1 (Homo sapiens) (UniProt Q13464); details: at 1 µM;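 also: reported values are mean percent inhibition of ROCK1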
[2] = biological target: Rho-associated protein kinase 2 (Homo sapiens) (UniProt O75116); details: at 0.1 µM
[3] = biological target: Rho-associated protein kinase 2 (Homo sapiens) (UniProt O75116); details: at 1 µM
[4] = biological target: Ribosomal protein S6 kinase alpha-1 (Homo sapiens) (UniProt Q15418); details: at 0.1 µM
[5] = biological target: Ribosomal protein S6 kinase alpha-1 (Homo sapiens) (UniProt Q15418); details: at 1 µM
[6] = biological target: Ribosomal protein S6 kinase alpha-3 (Homo sapiens) (UniProt P51812); details: at 0.1 µM
[7] = biological target: Ribosomal protein S6 kinase alpha-3 (Homo sapiens) (UniProt P51812); details: at 1 µM
[8] = biological target: Ribosomal protein S6 kinase alpha-2 (Homo sapiens) (UniProt Q15349); details: at 0.1 µM
[9] = biological target: Ribosomal protein S6 kinase alpha-2 (Homo sapiens) (UniProt Q15349); details: at 1 µM
[10] = biological target: Ribosomal protein S6 kinase alpha-6 (Homo sapiens) (UniProt Q9UK32); details: at 0.1 µM
[11] = biological target: Ribosomal protein S6 kinase alpha-6 (Homo sapiens) (UniProt Q9UK32); details: at 1 µM
[12] = biological target: T1, Serine/threonine-protein kinase Sgk1 (Homo sapiens) (UniProt O00141); details: at 0.1 µM
T1 sequence (whole entry): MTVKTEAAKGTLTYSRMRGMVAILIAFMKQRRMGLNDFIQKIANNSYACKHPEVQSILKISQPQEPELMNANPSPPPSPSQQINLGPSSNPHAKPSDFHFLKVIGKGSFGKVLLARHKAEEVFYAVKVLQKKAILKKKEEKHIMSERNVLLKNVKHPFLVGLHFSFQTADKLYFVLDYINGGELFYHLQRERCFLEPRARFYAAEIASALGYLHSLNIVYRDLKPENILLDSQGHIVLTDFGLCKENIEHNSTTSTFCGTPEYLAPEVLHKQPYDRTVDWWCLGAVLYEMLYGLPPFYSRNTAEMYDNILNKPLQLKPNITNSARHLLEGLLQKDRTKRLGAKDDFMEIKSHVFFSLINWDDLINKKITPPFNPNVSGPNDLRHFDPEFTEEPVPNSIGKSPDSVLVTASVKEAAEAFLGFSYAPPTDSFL

[13] = biological target: T1, Serine/threonine-protein kinase Sgk1 (Homo sapiens); details: at 1 µM
[14] = biological target: T2, Serine/threonine-protein kinase Sgk2 (Homo sapiens) (UniProt Q9HBY8); details: at 0.1 µM
T2 sequence (whole entry): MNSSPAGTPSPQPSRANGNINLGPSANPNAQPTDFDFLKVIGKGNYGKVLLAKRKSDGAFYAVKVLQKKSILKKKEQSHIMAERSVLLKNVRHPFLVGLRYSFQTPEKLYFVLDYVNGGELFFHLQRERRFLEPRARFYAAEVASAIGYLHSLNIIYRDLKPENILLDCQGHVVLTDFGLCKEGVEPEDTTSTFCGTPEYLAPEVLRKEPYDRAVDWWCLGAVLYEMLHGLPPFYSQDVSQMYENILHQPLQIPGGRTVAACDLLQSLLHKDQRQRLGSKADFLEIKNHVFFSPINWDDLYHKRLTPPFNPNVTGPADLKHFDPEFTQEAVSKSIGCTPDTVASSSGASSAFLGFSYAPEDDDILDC

[15] = biological target: T2, Serine/threonine-protein kinase Sgk2 (Homo sapiens); details: at 1 µM
[16] = biological target: T3, Serine/threonine-protein kinase Sgk3 (Homo sapiens) (UniProt Q96BR1); details: at 0.1 µM
T3 sequence (whole entry): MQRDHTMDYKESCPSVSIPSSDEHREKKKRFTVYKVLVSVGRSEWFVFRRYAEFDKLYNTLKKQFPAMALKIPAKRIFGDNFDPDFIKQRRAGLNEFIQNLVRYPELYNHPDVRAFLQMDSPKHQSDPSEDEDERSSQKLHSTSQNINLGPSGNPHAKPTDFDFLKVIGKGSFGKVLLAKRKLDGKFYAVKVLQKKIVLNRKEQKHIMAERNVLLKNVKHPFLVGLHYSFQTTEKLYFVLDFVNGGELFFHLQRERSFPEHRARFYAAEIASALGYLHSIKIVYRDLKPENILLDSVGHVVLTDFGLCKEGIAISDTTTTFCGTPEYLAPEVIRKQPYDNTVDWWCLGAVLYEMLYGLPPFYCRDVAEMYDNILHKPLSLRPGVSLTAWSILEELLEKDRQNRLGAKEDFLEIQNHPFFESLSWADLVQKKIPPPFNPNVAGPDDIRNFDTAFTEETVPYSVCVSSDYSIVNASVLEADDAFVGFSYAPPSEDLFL

[17] = biological target: T3, Serine/threonine-protein kinase Sgk3 (Homo sapiens); details: at 1 µM
[18] = biological target: 5'-AMP-activated protein kinase catalytic subunit alpha-1 (Homo sapiens) (UniProt Q13131); details: at 0.1 µM
[19] = biological target: 5'-AMP-activated protein kinase catalytic subunit alpha-1 (Homo sapiens) (UniProt Q13131); details: at 1 µM
[20] = biological target: 5'-AMP-activated protein kinase catalytic subunit alpha-2 (Homo sapiens) (UniProt P54646); details: at 0.1 µM;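 also: mean inhibition measured on the AMPK complex of alpha2, beta1 and gamma1 subunits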
Chain of 5'-AMP-activated protein kinase catalytic subunit alpha-2 (Homo sapiens) (P54646 whole entry, looked up): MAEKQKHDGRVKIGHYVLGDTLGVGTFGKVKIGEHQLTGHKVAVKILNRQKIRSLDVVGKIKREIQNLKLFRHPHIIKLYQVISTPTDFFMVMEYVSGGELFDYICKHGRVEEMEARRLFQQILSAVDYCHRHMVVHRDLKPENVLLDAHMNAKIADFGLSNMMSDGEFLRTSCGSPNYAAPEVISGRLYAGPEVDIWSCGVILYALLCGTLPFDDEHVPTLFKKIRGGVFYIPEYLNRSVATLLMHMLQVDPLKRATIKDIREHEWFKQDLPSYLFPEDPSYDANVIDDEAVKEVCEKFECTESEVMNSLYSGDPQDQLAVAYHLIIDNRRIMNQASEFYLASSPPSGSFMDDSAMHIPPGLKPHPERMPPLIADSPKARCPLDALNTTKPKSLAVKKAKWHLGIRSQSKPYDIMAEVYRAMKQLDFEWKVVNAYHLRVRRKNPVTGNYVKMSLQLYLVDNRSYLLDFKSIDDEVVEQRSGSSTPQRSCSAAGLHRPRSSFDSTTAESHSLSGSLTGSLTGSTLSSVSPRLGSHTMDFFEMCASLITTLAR

Chain of Ribosomal protein S6 kinase alpha-6 (Homo sapiens) (Q9UK32 whole entry): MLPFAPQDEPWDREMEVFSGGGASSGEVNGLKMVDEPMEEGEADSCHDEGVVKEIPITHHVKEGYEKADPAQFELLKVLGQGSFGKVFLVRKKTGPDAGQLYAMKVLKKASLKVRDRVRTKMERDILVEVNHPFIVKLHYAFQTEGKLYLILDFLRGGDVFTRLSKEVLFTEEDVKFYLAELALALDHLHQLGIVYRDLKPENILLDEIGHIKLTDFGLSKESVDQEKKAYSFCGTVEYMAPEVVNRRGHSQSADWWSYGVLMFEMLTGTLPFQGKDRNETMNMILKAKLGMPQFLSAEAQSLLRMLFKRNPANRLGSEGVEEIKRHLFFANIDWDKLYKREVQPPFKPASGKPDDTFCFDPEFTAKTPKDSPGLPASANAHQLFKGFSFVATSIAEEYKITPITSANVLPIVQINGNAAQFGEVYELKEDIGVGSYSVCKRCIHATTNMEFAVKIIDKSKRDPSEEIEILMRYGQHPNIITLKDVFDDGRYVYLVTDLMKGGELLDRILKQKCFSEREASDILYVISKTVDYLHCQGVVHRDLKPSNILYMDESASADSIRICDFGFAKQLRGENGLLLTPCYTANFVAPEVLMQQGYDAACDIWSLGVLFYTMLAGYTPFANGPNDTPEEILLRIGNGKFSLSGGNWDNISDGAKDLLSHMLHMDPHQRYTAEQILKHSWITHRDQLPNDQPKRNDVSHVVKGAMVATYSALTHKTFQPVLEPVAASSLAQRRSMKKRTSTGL
Chain of Rho-associated protein kinase 2 (Homo sapiens) (O75116 whole entry, looked up): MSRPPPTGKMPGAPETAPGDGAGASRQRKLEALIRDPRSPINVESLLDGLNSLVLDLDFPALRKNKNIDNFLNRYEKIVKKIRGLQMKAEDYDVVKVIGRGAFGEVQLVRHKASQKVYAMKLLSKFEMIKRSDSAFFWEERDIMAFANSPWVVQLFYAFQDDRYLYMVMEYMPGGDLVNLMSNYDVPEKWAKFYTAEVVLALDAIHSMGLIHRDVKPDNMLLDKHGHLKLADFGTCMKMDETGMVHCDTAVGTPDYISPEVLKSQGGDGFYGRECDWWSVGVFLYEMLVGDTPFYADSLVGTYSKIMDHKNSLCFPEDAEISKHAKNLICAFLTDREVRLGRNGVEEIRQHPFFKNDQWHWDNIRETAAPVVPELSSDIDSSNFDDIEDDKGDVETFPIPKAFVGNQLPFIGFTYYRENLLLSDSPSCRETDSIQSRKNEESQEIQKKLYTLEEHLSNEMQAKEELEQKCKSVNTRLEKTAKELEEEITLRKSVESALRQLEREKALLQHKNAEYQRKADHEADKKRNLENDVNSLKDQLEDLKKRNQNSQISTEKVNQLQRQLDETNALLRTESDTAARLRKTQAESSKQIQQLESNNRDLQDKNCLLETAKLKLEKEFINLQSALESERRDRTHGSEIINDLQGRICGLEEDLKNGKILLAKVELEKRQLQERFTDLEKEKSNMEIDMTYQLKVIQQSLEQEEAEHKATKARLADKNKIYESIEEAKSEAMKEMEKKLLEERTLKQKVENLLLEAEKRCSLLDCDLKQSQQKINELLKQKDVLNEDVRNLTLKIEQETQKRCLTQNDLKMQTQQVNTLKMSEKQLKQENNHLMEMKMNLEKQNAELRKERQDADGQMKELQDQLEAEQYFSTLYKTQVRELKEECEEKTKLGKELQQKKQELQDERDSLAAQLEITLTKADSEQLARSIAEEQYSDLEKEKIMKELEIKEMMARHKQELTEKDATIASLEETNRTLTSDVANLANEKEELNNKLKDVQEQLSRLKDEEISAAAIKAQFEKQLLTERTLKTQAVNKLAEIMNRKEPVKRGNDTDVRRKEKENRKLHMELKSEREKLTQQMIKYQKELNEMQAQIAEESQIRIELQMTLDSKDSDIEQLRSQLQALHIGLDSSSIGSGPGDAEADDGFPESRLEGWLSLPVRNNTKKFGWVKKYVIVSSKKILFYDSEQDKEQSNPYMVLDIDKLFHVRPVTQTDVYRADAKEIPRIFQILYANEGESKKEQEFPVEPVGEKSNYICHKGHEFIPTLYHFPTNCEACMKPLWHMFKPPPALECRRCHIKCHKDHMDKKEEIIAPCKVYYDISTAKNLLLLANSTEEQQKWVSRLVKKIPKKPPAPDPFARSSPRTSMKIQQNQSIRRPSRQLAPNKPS
Chain of Ribosomal protein S6 kinase alpha-3 (Homo sapiens) (P51812 whole entry): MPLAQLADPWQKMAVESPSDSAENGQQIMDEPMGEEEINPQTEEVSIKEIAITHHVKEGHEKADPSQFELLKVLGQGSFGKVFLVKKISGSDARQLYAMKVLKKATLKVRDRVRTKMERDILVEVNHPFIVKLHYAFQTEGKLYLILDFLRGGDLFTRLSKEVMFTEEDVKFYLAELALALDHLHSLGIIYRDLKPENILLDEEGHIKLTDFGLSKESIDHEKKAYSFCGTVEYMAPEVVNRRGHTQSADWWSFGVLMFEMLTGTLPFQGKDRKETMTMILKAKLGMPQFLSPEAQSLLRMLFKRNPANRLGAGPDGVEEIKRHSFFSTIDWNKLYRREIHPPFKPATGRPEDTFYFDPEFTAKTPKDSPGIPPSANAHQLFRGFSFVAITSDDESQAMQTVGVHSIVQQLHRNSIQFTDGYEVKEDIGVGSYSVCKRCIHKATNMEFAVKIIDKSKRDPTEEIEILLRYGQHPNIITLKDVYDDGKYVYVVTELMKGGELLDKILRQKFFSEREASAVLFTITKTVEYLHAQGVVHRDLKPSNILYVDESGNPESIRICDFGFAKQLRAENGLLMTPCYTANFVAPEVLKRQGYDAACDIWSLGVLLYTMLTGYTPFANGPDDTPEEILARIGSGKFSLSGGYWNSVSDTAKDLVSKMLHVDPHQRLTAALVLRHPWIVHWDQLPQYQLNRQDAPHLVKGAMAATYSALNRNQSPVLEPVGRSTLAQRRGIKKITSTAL
Chain of Ribosomal protein S6 kinase alpha-1 (Homo sapiens) (Q15418 whole entry): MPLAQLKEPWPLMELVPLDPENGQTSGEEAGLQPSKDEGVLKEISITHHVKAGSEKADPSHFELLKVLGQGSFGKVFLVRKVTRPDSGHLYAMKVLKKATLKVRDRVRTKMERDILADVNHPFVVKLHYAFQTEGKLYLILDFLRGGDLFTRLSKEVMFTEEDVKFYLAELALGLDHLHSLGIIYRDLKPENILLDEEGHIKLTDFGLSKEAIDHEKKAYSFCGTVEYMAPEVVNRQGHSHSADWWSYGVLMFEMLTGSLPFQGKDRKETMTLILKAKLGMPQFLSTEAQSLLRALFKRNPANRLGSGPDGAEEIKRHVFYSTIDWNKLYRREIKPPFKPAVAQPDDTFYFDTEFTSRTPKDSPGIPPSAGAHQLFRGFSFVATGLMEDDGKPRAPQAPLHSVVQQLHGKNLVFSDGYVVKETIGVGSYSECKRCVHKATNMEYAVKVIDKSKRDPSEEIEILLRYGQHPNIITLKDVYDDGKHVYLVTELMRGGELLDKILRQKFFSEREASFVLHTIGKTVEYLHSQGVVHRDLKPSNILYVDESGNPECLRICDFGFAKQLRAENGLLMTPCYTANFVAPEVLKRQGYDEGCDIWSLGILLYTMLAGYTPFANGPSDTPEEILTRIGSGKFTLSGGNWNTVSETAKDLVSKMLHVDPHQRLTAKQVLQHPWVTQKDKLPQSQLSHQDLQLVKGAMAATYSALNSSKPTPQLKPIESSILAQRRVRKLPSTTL
Chain of 5'-AMP-activated protein kinase catalytic subunit alpha-1 (Homo sapiens) (Q13131 whole entry, looked up): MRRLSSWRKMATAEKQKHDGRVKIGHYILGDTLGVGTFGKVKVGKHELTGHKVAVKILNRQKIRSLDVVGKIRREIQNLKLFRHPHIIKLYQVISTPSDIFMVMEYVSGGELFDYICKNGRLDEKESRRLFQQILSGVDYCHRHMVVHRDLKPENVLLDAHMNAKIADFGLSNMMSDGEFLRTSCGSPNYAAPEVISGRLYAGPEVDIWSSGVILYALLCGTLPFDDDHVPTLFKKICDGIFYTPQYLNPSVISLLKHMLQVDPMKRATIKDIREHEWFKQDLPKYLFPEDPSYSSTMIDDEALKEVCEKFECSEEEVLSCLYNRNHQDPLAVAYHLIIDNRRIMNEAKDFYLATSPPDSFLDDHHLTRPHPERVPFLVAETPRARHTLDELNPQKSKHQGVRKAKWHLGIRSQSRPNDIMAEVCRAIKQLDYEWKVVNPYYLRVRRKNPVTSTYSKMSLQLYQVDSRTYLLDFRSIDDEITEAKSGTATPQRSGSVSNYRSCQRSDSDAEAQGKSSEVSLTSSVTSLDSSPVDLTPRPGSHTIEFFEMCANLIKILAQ

| Structure (SMILES) | inhibition [1] | inhibition [2] | inhibition [3] | inhibition [4] | inhibition [5] | inhibition [6] | inhibition [7] | inhibition [8] | inhibition [9] | inhibition [10] | inhibition [11] | inhibition [12] | inhibition [13] | inhibition [14] | inhibition [15] | inhibition [16] | inhibition [17] | inhibition [18] | inhibition [19] | inhibition [20] |
| --- | --- | --- | --- | --- | --- | --- | --- | --- | --- | --- | --- | --- | --- | --- | --- | --- | --- | --- | --- | --- |
| NS(=O)(=O)c1ccc(Nc2cc(-c3ccc(O)c(F)c3)n[nH]2)cc1 | 1.73% | -1.97% | 3.32% | 4.13% | 32.6% | 13.1% | 56.4% | 16.5% | 63.5% | 13.4% | 59.5% | -0.99% | 3.11% | -0.41% | 3.07% | 0.2% | -0.29% | 0.53% | 15.2% | 0.54% |
| CCN(CC)Cc1ccc(Nc2nccc(-c3cnn4ncccc34)n2)cc1 | 9.36% | 2.02% | 13.7% | 0.21% | 2.52% | -0.63% | 2.49% | 2.26% | 3.81% | 0.43% | 9.62% | 1.11% | 7.61% | 3.89% | 4.57% | 3.92% | 2.8% | 3.26% | 9.99% | 7.01% |
| O=C(NCC1CC1)c1ccc(-c2cccc(C(=O)NC3CC3)c2)cc1 | 2.85% | 2.43% | 1.11% | -0.06% | 0.15% | 0.89% | -1.16% | 0.67% | 0.58% | 0.55% | 0.61% | 0.99% | 0.82% | 0.58% | 3.1% | 1.28% | 1.29% | 2.2% | 3.29% | 0.26% |
| COc1cc(Nc2ncc3c(C)nc(-c4cccc(Oc5ccccc5)c4)n3n2)cc(OC)c1OC | 1.17% | 0.99% | -0.91% | 1.56% | 7.14% | 0.9% | 8.61% | 2.77% | 14.4% | 2.59% | 13.2% | 2.08% | -0.71% | 1.09% | -2.63% | 0.96% | -0.95% | 1.87% | 13% | 0.57% |
| COc1cc2ncn(-c3cc(OCc4cccs4)c(C(N)=O)s3)c2cc1OC | 2.63% | 3.91% | 11.3% | 4.14% | 12.6% | 3.71% | 11.8% | 2.98% | 9.31% | 1.53% | 9.08% | 5.73% | 8.78% | 4.34% | 10.6% | 5.06% | 6.9% | 3.16% | 12.8% | 3.12% |
| O=C(Nc1n[nH]c2nc(-c3ccc(O)cc3)c(Br)cc12)C1CC1 | 1.33% | 4.18% | 6.43% | 7.28% | 33% | 10.3% | 44.8% | 22.4% | 70.6% | 16.4% | 59.7% | 3.83% | 12.1% | 6.54% | 24.8% | 5.88% | 16.7% | 5.78% | 20.1% | 4.36% |
| COc1cc2ncn(-c3cc(OCCc4ccccc4)c(C(N)=O)s3)c2cc1OC | 0.3% | 0.94% | -1.5% | 0.33% | -0.89% | 0.83% | 0.32% | 1.71% | 1.86% | 1.48% | 2.25% | 0.21% | 3.41% | -0.42% | -1.95% | 2.58% | 2.59% | 2.79% | 4.42% | 1.45% |
| COc1cc(N2CCN(C(C)C)CC2)ccc1Nc1nc(Nc2ccc(F)cc2C(=O)NC[C@@H](O)CO)c2cc[nH]c2n1 | 2.04% | 4.24% | 8.05% | 3.27% | 12.1% | 2.71% | 7.3% | 3.45% | 5.13% | 2.51% | 8.27% | 4.42% | 7.18% | 2.67% | 4.33% | 2.59% | 6.24% | 4.23% | 5.78% | 2.37% |
| CCc1cccc(CC)c1/C=C/c1cncc(C(=O)NC)c1 | 1.22% | 1.66% | -0.13% | 1.4% | 0.95% | 0.3% | -0.37% | 1.51% | 0.74% | 0.65% | 1.72% | 2.19% | -0.86% | 3.62% | -2.52% | 0.54% | 0.72% | 1.05% | 1.48% | 0.22% |
| NS(=O)(=O)c1ccc(N/N=C2\C(=O)Nc3ccc(-c4cnco4)cc32)cc1 | 37.6% | 16.3% | 58.3% | -0.32% | 3.8% | -1% | 2.65% | 1.5% | 7.28% | 0.03% | 5.02% | 1.68% | 10.2% | 1.11% | 3.35% | 1.34% | 5.76% | 3.38% | 15.9% | 5.38% |
| NC(=O)c1cc(-c2ccc(F)cc2)cc(-c2ccncc2)c1N | 1.76% | 2.33% | 6.23% | 1.16% | 2.59% | 0.17% | 1.79% | 1.82% | 2.97% | 0.55% | 0.89% | 3.79% | 4.51% | 1.44% | 2.58% | 3.22% | 5.96% | 2.78% | 2.57% | 2.54% |
| CS(=O)(=O)CCNCc1ccc(-c2ccc3ncnc(Nc4ccc(OCc5ccccc5)c(Br)c4)c3c2)o1 | 2.16% | 0.72% | 1.26% | -0.49% | 0.36% | -0.55% | -1.39% | 1.5% | 1.01% | -0.12% | -1.41% | 1.16% | 0.22% | 2.67% | 1.45% | 3.29% | 3.35% | 2.94% | 1.46% | 1.41% |
| Fc1ccc(-c2ncn(C3CCNCC3)c2-c2ccnc(Oc3ccc(F)c(F)c3)n2)cc1 | 6.19% | 1.74% | 5.45% | 0.34% | 2.83% | -0.47% | 1.32% | 2.41% | 2.42% | 0.29% | -0.02% | 1.79% | 3.94% | 3.89% | 3.96% | 2.65% | 2.26% | 4.6% | 5.31% | 3.75% |
